Screening results as filed in PubChem.
KDM5B inh = inhibitors of human KDM5B histone demethylase. Q9UGL1. KDM5B demethylase, FDH-coupled NADH fluorescence (FDH is formaldehyde dehydrogenase). Potency, µM (titrated, usually from 57.7 µM), usual class: inhibitors. actives 2.6% (n = 220,000); active means well fitted inhibition curve with a large enough effect; further: 0% is about no effect; nearly all actives have a fitted effect of over 70% in size
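qHTS format, multiple compound concentrations. Buffer 50 mM HEPES pH 7.5/0.01% Tween-20; 200 nM KDM5BΔAP final; 10 min compound preincubation; substrate-mix levels 12.5 µM peptide, 25 µM α-KG, 0.25 mM NAD⁺; 30 min RT; ΔRFU.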
Numbers without * were called inactive; i = inactive. The full list was thinned out, with hits kept by preference. Potency means the concentration at half of the fitted maximal effect.

SMILES	KDM5B inh
COC(=O)c1c(COc2ccc(C)nc2[N+](=O)[O-])nc2ccccc2c1C	i
CCc1ccc(-c2csc(/C(C#N)=C/Nc3c(C)cc(C)cc3C)n2)cc1	i
O=C(c1cc(F)ccc1F)N1CCCC(c2nn[nH]n2)C1 (stereo unspecified)	i
COc1ccc2[nH]cc(CCNC(=O)C3Cn4cccc4C(=O)N3Cc3cccnc3)c2c1 (stereo unspecified)	i
CC[N+](CC)(CC#Cc1ccccc1)CC(=O)OC	i
O=C(NCc1nnc2n1C(C(=O)NCc1ccc(F)cc1)CC2)c1ccccc1 (stereo unspecified)	i
Cc1nc(-c2ccc(S(=O)(=O)Nc3ccccc3)cc2)co1	i
O=C(NC1CCN(c2cc(-c3cccs3)[nH]n2)CC1)c1cc(Cl)ccc1F	i
CC(OC(=O)Cc1c[nH]c2ccccc12)C(=O)NC(N)=O (stereo unspecified)	i
COc1ccccc1Cn1c(C)c2c(=O)n(-c3ccc(F)cc3)[nH]c2cc1=O	i
O=C(NCc1ccccc1)NCC1Cn2cccc2C(=O)N1Cc1ccccc1 (stereo unspecified)	i
Cc1nc2cccnc2n1CC1CCCN(S(=O)(=O)c2ccc(F)cc2)C1 (stereo unspecified)	i
O=C1CO[C@H]2CN(Cc3ccc4c(c3)OCO4)C[C@H]2N1Cc1ccc(F)cc1	i
O=[S+]([O-])(c1ccncc1)c1nnn2c1nc(NCc1ccncc1)c1ccccc12	i
COCCNC(=O)c1ccc2c(c1)N(C)C(CC(=O)Nc1ccccc1)CO2 (stereo unspecified)	32µM*
Cc1ccc(C2=NC3(CCN(C(=O)c4cccc(N(C)C)c4)CC3)ON2)cc1	i
Cc1cc(C)c2c(-n3cccc3)c(C(=O)NCCc3ccc(Cl)cc3)sc2n1	i
C=CCOc1ccc(C(=O)Nc2ccc(C)c(C)c2)cc1	i
CC(C)c1ccc(Nc2c(-c3ccsc3)nc3ccc(Cl)cn23)cc1	i
CCc1nc2c(cnn2-c2ccc(C)cc2)c(=O)n1-c1ccc(OC)c(Cl)c1	i
Cc1ccc(C(=O)NCc2nnc3cc(-c4nc(C)no4)ccn23)cc1	11µM*
O=C(c1ccccc1)N1Cc2[nH]cnc2C[C@H]1c1nc(-c2ccc(Cl)cc2)no1	i
Cc1cn2nc(C(=O)Nc3ccc(Cl)c(C)c3)cc2c(N2CCSCC2)n1	22µM*
N#Cc1ncn(Cc2coc(-c3ccccc3)n2)n1	i
CN1CCN(C)c2cnc(-c3ccc(C(=O)N(C)C)cc3)cc2C1	35µM*
SMILES	KDM5B inh
Cc1c(-c2ccccc2)oc2c(C(=O)NC3CCN(C(C)C)CC3)cccc2c1=O	i
COC(=O)c1cccc(COc2ccc(Br)cc2)c1	i
O=C(Nc1cccc(F)c1)Nc1ccnn1C1CCN(C(=O)CCN2CCCO2)CC1	i
Cc1nnc(-c2cc(NCc3cccs3)ccn2)n1C1CCCCC1	i
O=C(NCc1ccc2c(c1)OCO2)c1nc(-c2cccnc2)c2cnccn12	28µM*
O=C(Cn1nc(C(=O)O)c2ccccc2c1=O)NC(c1ccccc1)c1ccccc1	i
Cc1ncccc1Oc1ncnc(N2CCC3(CC(=O)NC3=O)C2)c1C (stereo unspecified)	i
CN(C)CCCNC(=O)CNc1nc(Cl)nc2nc[nH]c12	i
Cc1[nH]c2ccccc2c1/C=C(\C#N)C(=O)NC(C)C	i
Cc1cccc(NC(=O)N2CCc3c(c4cc(F)ccc4n3C)C2)c1	32µM*
CCCS(=O)(=O)N1CCCN(c2ccc(=O)n(-c3ccc(C)c(C)c3)n2)CC1	i
CC1CCCCN1S(=O)(=O)NC1CCN(c2ncccn2)CC1 (stereo unspecified)	i
COc1ccc(-c2nc3nccc(-c4ccsc4)n3n2)c(OC)c1	18µM*
CCN(CC)c1nc(N(C)C)nc(-n2cnc(SCc3ccccc3)n2)n1	i
CCCCNC(=O)Cn1c(=O)cc(C)c2c(C)nn(-c3ccc(CC)cc3)c21	i
Cc1cccc(C(=O)NCc2nnc3cc(-c4nc(C)no4)ccn23)c1	25µM*
COc1ccc(C2C(C(=O)OC(C)(C)C)=C(C)N=C3SC=C(CC(=O)N4CCCC4)N32)cc1OC (stereo unspecified)	i
O=C(O)c1ccc(F)c(S(=O)(=O)N2CCCCC2)c1	i
CCC(C)NC(=O)C(NC(=O)c1ccc(C)cc1)C1CCN(C(=O)CC(C)(C)C)CC1 (stereo unspecified)	i
CC(C#N)OC(=O)c1ccccc1Cc1ccccc1 (stereo unspecified)	i
O=C(NC1(c2ccccc2)CCC1)c1cc2ccccc2oc1=O	i
CN(Cc1ccccc1)Cc1cn([C@H]2CO[C@H]3[C@@H]2OC[C@@H]3NCc2ccco2)nn1	i
O=C(CSc1ccc2c(c1)OCCCO2)Nc1ccc2c(c1)CCC2	i
COc1ccc(OCC(=O)Nc2ncc(-c3ccc(OC)nc3)c3c2OCC3)cc1	i
COc1ccc(Cc2nc3nccc(-c4ccc(OC)cc4F)n3n2)cc1	28µM*
Cc1noc(C)c1CN1CCC2(CC1)COCCN2C(=O)c1ccccc1	i
Cc1cc(CSc2ncccc2C(=O)Nc2ccnn2Cc2cccnc2)no1	i
O=C(/C=C/c1cccc2ccccc12)Nc1ccc(Cl)cc1C(F)(F)F	i
